Our source for the composite z-score and z-score values is PubChem BioAssay.

Test [1] deals with wheat germ agglutinin (Triticum aestivum), Alexa647-labelled. In words: wheat germ agglutinin binders on compound microarrays, profiling panel, artefact control for SMM control-protein annotation, biochemical, small-molecule microarray, 635/667 nm fluorescence (AID 1140).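 Further: score merges 667 nm feature emission with signal to noise over triplicate slides.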 Particulars: WGA-A647 binding, 635 nm fluorescence, higher = more signal.
In test [2] the target is Luciferin 4-monooxygenase (Photinus pyralis) (UniProt P08659). In words: firefly luciferase enzyme inhibitors, primary screen, biochemical, luminescence, purified enzyme, 2006 set (AID 1141).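 Further: cell-free assay with purified firefly luciferase at 100 ng per well in PBS; test concentration not given here.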 Particulars: SteadyGlo luminescence, 30 min, higher = more signal, called active from +8 up or from −8 down.
Test [3] relates to Wnt5a (protein binding on small-molecule microarray). In words: Wnt5a binders on small-molecule microarray, primary screen, biophysical, 635/667 nm fluorescence (AID 1142).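 Further: fluorescence read at 667 nm with signal to noise per printed feature.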 The settings on record: 635 nm fluorescence, higher = more signal.
Test [4] in a line: cell viability in Huh7 cells, primary screen, cytotoxicity control for HCV replication inhibitor project, CellTiter-Glo luminescence, basal, 48 h (AID 1143).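 Further: Huh7 hepatoma cells carrying a hepatitis C replication reporter with no stimulus; test concentration not given here.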 Particulars: Huh7 HCV replicon, higher = more signal, called active from +8 up or from −8 down. Background: In ATP-based viability assays light output follows the ATP content of the culture.
Test [5] is described as follows: CREB reporter modulators without forskolin, primary screen, cell-based, PC12, CRE-LacZ reporter, unstimulated (AID 1145). The settings on record: no forskolin, luminescence, 4.5 h, higher = more signal, called active from +8 up or from −8 down.
Test [6] is described as follows: CREB reporter modulators under forskolin, primary screen, cell-based, PC12, CRE-LacZ reporter, forskolin-stimulated (AID 1146).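 Further: PC12 cells with 6xCRE LacZ reporter stimulated by forskolin 10 µM; beta-galactosidase reporter signal reflecting CREB driven transcription.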 The settings on record: luminescence, 4.5 h, higher = more signal, called active from +8 up or from −8 down.
For test [7], the target named is Streptavidin (Streptomyces avidinii) (UniProt P22629). In words: streptavidin binders on small-molecule microarray, primary screen, artefact control for SMM compound annotation, biophysical, 635/667 nm fluorescence (AID 1147).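 Further: signal reflects streptavidin binding to arrayed compounds as a control protein.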 Particulars: streptavidin binding, higher = more signal.
Test [8] in a line: small-molecule binders of probe aInhba, primary screen, biochemical, small-molecule microarray, 635/667 nm fluorescence (AID 1148).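 Further: score merges 667nm spot fluorescence with signal-to-noise for antibody binding to printed compounds.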 Particulars: higher = more signal.
Test [9] concerns the target Torsin-1A (Homo sapiens) (UniProt O14656). In words: torsin A binders from cell lysate, primary screen, small-molecule microarray, wild-type, 635/667 nm (AID 1149). The settings on record: COS7 hTOR1A-WT lysate, 635 nm fluorescence, higher = more signal.
The target is the same in test [10]. In words: small-molecule binders of mutant TOR1A in lysate, primary screen, cell lysate, small-molecule microarray, COS7 lysate, 635/667 nm fluorescence (AID 1150).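 Further: score pools 667 nm emission and signal to noise measuring lysate protein binding.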 The settings on record: COS7 hTOR1A mutant lysate, 635 nm fluorescence, higher = more signal.
For test [11], the system named is Sonic hedgehog protein (Shh). In words: small-molecule binders of Shh protein, primary screen, biochemical, small-molecule microarray, 635/667 nm fluorescence (AID 1151).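 Further: Shh protein binding to compounds spotted on small-molecule microarray slides; score combines spot fluorescence intensity with signal-to-noise across triplicate slides.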 The settings on record: small-molecule microarray binding, 635 nm fluorescence; higher = more signal.
Test [12] can be described thus: E. coli DRC41 culture turbidity changes, primary screen, E. coli filamentation inducer project, strain DRC41, OD650, 48 h (AID 1152).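 Further: E. coli MC1000 strain DRC41 lacking acrAB efflux pump and sulA.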 Particulars: E. coli DRC41 (acrAB sulA), higher = more signal, called active from +8 up or from −8 down.
Test [13] can be described thus: small-molecule binders of probe aLefty1, primary screen, biochemical, small-molecule microarray, 635/667 nm fluorescence (AID 1153).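 Further: score merges spot fluorescence with signal-to-noise ratio from the scanned slide images.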 Particulars: higher = more signal.
Test [14] can be described thus: PSAC antagonists in infected red cells, primary screen, cell-based, P. falciparum Indochina, OD700, 1 h (AID 1154). The settings on record: P. falciparum Indochina infected RBC osmotic lysis, higher = more signal, called active from +8 up or from −8 down.
Test [15] in a line: PSAC antagonists in infected red cells, primary screen, cell-based, P. falciparum Indochina, OD700, 2 h (AID 1155).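 Further: lysis reports solute entry through the parasite surface anion channel PSAC; channel blockers reduce lysis of infected cells.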 Particulars: P. falciparum Indochina infected erythrocytes, osmotic lysis OD700; higher = more signal, called active from +8 up or from −8 down.
Test [16] can be described thus: osmotic lysis modulators in infected erythrocytes, primary screen, PSAC antagonist project, cell-based, P. falciparum Indochina, OD700, 3 h (AID 1156). Particulars: higher = more signal, called active from +8 up or from −8 down.
Test [17] can be described thus: PSAC antagonists in infected red cells, primary screen, cell-based, P. falciparum Indochina, OD700, 18 h (AID 1157). The settings on record: P. falciparum Indochina infected erythrocytes, osmotic lysis OD700, 18 h; higher = more signal, called active from +8 up or from −8 down.
The nature of test [18]: modulators of S6 phosphorylation in cells, primary screen, cell-based, A549, cytoblot, luminescence, serum-stimulated (AID 1158).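 Further: serum-stimulated A549 lung adenocarcinoma cells; signal is phosphorylated S6 detected by cytoblot immunostaining with HRP secondary.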 The settings on record: A549 phospho-S6 cytoblot, 5 h, higher = more signal.
Test [19] deals with NADPH oxidase 2 (Homo sapiens) (UniProt P04839). Kind of test: NOX2-dependent H2O2 signal modulators, primary screen, NOX inhibitor project, cell-based, HEK293-NOX2, PMA-stimulated, Amplex Red fluorescence (AID 1159). Further: test concentration not given here. The settings on record: 45 min, higher = more signal, called active from +8 up or from −8 down.
Test [20] deals with NADPH oxidase 4 (Homo sapiens) (UniProt Q9NPH5). In words: NOX4-dependent H2O2 signal modulators, primary screen, NOX inhibitor project, cell-based, HEK293-NOX4, tetracycline-induced, Amplex Red fluorescence (AID 1160). Particulars: 45 min, higher = more signal, called active from +8 up or from −8 down.

Active and inactive are the calls of the source.

Chain of Torsin-1A (Homo sapiens) (O14656 whole entry, looked up): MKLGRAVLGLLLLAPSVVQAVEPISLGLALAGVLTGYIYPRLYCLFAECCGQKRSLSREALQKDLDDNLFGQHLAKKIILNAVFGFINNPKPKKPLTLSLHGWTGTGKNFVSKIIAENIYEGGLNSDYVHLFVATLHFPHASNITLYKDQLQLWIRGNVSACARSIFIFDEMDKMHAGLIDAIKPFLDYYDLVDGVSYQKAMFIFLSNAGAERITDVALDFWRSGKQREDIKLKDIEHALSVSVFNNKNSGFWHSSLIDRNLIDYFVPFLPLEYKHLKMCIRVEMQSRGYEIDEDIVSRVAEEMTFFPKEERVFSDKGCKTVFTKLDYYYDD
Chain of Streptavidin (Streptomyces avidinii) (P22629 whole entry, looked up): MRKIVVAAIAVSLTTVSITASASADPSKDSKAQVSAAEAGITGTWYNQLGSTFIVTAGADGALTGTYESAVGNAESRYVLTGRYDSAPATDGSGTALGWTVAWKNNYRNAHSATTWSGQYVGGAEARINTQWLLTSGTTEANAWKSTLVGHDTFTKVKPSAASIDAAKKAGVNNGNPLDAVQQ
Chain of NADPH oxidase 4 (Homo sapiens) (Q9NPH5 whole entry, looked up): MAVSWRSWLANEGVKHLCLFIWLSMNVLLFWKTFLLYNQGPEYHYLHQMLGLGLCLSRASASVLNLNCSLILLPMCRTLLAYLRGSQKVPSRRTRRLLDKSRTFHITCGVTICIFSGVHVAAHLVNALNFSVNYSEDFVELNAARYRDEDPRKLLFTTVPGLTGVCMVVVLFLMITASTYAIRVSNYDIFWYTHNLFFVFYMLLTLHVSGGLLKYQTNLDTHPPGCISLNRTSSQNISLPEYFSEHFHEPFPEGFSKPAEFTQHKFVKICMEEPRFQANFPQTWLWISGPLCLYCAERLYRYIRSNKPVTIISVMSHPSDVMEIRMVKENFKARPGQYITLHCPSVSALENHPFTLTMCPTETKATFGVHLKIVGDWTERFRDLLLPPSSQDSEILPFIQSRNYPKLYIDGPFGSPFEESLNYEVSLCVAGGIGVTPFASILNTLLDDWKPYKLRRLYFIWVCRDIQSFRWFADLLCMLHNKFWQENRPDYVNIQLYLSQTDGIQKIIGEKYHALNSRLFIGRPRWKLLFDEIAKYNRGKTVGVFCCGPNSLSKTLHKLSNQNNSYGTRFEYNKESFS
Chain of NADPH oxidase 2 (Homo sapiens) (P04839 whole entry, looked up): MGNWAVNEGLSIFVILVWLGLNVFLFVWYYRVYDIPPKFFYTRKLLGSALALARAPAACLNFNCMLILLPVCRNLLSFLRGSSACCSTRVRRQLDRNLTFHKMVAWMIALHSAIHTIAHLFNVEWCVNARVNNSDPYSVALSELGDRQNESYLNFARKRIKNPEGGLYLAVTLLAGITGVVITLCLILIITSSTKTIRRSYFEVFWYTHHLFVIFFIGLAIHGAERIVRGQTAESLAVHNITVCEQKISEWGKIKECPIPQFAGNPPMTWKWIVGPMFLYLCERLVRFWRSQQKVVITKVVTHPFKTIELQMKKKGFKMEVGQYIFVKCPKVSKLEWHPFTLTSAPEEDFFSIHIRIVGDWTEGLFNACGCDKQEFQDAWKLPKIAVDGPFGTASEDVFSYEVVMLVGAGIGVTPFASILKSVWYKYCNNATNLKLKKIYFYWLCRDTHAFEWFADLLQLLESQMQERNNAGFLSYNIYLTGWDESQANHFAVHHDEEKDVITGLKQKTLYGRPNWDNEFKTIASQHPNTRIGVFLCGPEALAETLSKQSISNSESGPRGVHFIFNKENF
Chain of Luciferin 4-monooxygenase (Photinus pyralis) (P08659 whole entry, looked up): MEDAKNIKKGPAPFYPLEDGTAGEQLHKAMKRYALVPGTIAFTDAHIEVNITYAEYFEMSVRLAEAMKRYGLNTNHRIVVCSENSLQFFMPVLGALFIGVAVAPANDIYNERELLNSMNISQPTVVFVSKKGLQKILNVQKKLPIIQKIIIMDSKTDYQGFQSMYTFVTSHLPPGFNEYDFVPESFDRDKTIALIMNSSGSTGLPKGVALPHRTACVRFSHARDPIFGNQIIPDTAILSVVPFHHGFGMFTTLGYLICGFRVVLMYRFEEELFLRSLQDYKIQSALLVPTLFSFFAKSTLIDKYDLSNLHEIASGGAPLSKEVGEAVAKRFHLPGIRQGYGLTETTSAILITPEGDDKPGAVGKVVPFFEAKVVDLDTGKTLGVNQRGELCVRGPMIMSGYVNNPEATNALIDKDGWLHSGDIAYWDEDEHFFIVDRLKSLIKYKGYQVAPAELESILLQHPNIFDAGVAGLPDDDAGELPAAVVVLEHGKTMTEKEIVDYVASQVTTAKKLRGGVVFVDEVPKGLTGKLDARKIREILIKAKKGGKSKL

For the molecule `O=C(NCC(F)(F)F)[C@@H]1c2ccccc2C(=O)N(C2Cc3ccccc3C2)[C@H]1c1ccc(CO)cc1`, the composite z-score in [1] was -2.05; in test [3], -0.034; in test [7] it was -1.25; in test [8] it was 0.106; in test [9], -0.0578; in test [10], 0.224. Also, the figures for the composite z-score in [11] and in [13] were -0.875 and 0.0588, respectively. For the same molecule, the z-score in test [2] is -1.04 (inactive); in test [4], -1.11 (inactive); in [5] it was -0.295 (inactive); in [6], -1.15 (inactive); in test [12] it was 2.43 (inactive); in test [14], 3.55 (inactive). The z-score was -0.483 (inactive) in test [15]; 1.8 (inactive) in [16]; -0.683 (inactive) in [17]; 1.14 in test [18]; 0.207 (inactive) in test [19]; 1.23 (inactive) in test [20].
Consider `CO[C@H]1O[C@H](CO)[C@@H](OC(=O)Nc2ccccc2)[C@H](OC(=O)Nc2ccccc2-c2ccccc2)[C@@H]1OC(=O)Nc1ccccc1-c1ccccc1`, for which the composite z-score in [1] amounted to 1.26; in [3] it was 0.36; in test [7] it was 1.44; in test [8], 0.329; in [9], 1.17; in test [10], 0.806. The composite z-score in [11] amounted to 2.03; in [13], 1.29. In addition, the z-score in [2] was -1.24 (inactive); in [4] it was -5.22 (inactive); in [5], 0.204 (inactive); in [6], -0.446 (inactive); in test [12], 1.33 (inactive); in [14], 2.57 (inactive). Besides, the z-score is 0.116 (inactive) in test [15]; -0.358 (inactive) in [16]; -2.03 (inactive) in [17]; 1.01 in test [18]; 2.2 (inactive) in [19]; 0.697 (inactive) in [20].
For the molecule `CC(C)C(CO)N1C(=O)[C@@H]2C3C(=O)OCCC/C=C\[C@H]3OC23C=CCN(C(C)C)C(=O)[C@@H]13` (stereo not given in full), the composite z-score is -1.14 in test [1]; -0.0608 in test [3]; -0.643 in test [7]; 0.0228 in [8]; 0.286 in [9]; 0.703 in test [10]. Also, the figures for the composite z-score in test [11] and in test [13] were 0.321 and -0.142, respectively. The z-score in [2] is -0.774 (inactive); in test [4], 0.303 (inactive); in test [5], 0.333 (inactive); in test [6], -1.18 (inactive); in [12], 2.21 (inactive); in test [14] it was -0.0173 (inactive). Besides, the z-score in [15] is -0.96 (inactive); in test [16], -0.677 (inactive); in test [17] it was -1.36 (inactive); in test [18], 0.225; in [19], 0.914 (inactive); in test [20], 0.527 (inactive).
Take `COC(=O)C(CC#Cc1ccc2c(c1)[C@]1(C(=O)N2)[C@H](C(N)=O)[C@H]2C(=O)O[C@H](c3ccccc3)[C@H](c3ccccc3)N2[C@@H]1c1ccc(O)cc1)C(=O)OC`: the composite z-score in test [1] is -0.3; in test [3], -0.156; in test [7], -1.09; in test [8], -0.504; in test [9] it was -0.372; in test [10] it was 0.488. The composite z-score is -0.295 in test [11] and -0.696 in [13]. Moreover, the z-score was -1.43 (inactive) in [2]; -0.229 (inactive) in [4]; 0.182 (inactive) in [5]; -0.909 (inactive) in test [6]; 1.66 (inactive) in test [12]; 14.5 (active) in test [14]. In addition, the z-score was 1.23 (inactive) in [15]; 0.974 (inactive) in test [16]; 0.37 (inactive) in test [17]; 0.331 in test [18]; 1.32 (inactive) in test [19]; 0.297 (inactive) in [20].
Consider `CC(C)C(=C=CC[C@H](O)c1ccc(OCCO)cc1)C[C@H](O)COCc1ccccc1`, for which the composite z-score in [1] was 0.325; in [3] it was 0.317; in [7], 0.192; in test [8] it was -0.0986; in test [9], 1.11; in test [10] it was 1.42. Also, the composite z-score in [11] is 1.96; in [13] it was 0.0751. Besides, the z-score in test [2] was -2.55 (inactive); in [4], -3.34 (inactive); in [5], 12.1 (active); in test [6], -0.14 (inactive); in [12], 0.811 (inactive); in test [14], 20.1 (active). Further, the z-score in [15] was 4.54 (inactive); in [16], 1.7 (inactive); in test [17], 0.923 (inactive); in [18], -0.474; in test [19], -0.557 (inactive); in test [20] it was -0.142 (inactive).
On to `COCCCN1C(=O)[C@@]2(Cc3ccccc31)c1ccccc1C(=O)N(Cc1ccccc1Cl)[C@H]2c1ccc(CO)cc1`, for which the composite z-score is -1.02 in test [1]; 0 in test [3]; -0.733 in [7]; -0.108 in test [8]; -0.471 in [9]; 0.0439 in test [10]. In addition, the values for the composite z-score in test [11] and in [13] were 0.0161 and 0.0053, respectively. Moreover, the z-score in [2] is -1.13 (inactive); in test [4], -1.33 (inactive); in test [5], -0.179 (inactive); in test [6] it was -0.415 (inactive); in test [12], 3.46 (inactive); in test [14], 0.399 (inactive). Besides, the z-score in test [15] is -0.277 (inactive); in [16], -0.992 (inactive); in test [17] it was -0.85 (inactive); in test [18] it was 1.34; in test [19], -2.48 (inactive); in test [20] it was 0.163 (inactive).
With `C=CCC(OC(C)=O)[C@@H]1[C@@H](N(Cc2cccc3ccccc23)C(=O)Cc2ccc(OC)cc2)c2cc(OCCCO)ccc2N1C(=O)Cc1ccc(OC)cc1` (stereo not given in full), the composite z-score was 0.349 in test [1]; -0.143 in test [3]; 0.131 in test [7]; -0.0986 in test [8]; 0.271 in test [9]; -0.482 in test [10]. Moreover, the composite z-score in test [11] turned out to be 0.0188; in [13], 0.051. Besides, the z-score in test [2] is -0.369 (inactive); in [4], -0.627 (inactive); in test [5], 1.78 (inactive); in test [6], -1.2 (inactive); in test [12] it was 2.17 (inactive); in test [14], 1.62 (inactive). The z-score in [15] is 0.317 (inactive); in test [16], 0.119 (inactive); in test [17] it was 0.506 (inactive); in [18] it was 0.623; in test [19], 0.459 (inactive); in test [20] it was -0.451 (inactive).
Regarding `COCCOC(=O)N1C(=O)[C@@]2(c3cc(C#CC4(O)CCCCCC4)ccc31)[C@H](c1ccc(O)cc1)N1[C@H](c3ccccc3)[C@H](c3ccccc3)OC(=O)[C@H]1[C@@H]2C(N)=O`, the composite z-score was 0.706 in test [1]; 0.496 in test [3]; 0.629 in test [7]; 0.101 in test [8]; 0.0241 in test [9]; 0.497 in [10]. The composite z-score in test [11] is 1.22; in test [13], 0.181. In addition, the z-score in test [2] is -1.37 (inactive); in test [4], -2.03 (inactive); in [5] it was -0.168 (inactive); in test [6], -0.304 (inactive); in [12], 1.91 (inactive); in [14] it was 1.14 (inactive). Further, the z-score in [15] was -1.24 (inactive); in test [16] it was -1.54 (inactive); in test [17] it was -2.13 (inactive); in test [18], 0.736; in [19] it was 1.97 (inactive); in test [20] it was 0.751 (inactive).
